{
  "source": "paper PMC7819943",
  "about": "“Rice protein-binding microarrays: a tool to detect cis-acting elements near promoter regions in rice”",
  "note": "Whole data set: some 39,000 sequences, median “fluorescence intensity (a.u.)” near 4,300, cut for the highest 2% near 39,000. The entries come from a sample that favours the highest values as a whole.",
  "data": [
    {"target": "T1, OsSMF1 (Oryza sativa, UniProt Q6ZLB0 1-436)", "T1 sequence": "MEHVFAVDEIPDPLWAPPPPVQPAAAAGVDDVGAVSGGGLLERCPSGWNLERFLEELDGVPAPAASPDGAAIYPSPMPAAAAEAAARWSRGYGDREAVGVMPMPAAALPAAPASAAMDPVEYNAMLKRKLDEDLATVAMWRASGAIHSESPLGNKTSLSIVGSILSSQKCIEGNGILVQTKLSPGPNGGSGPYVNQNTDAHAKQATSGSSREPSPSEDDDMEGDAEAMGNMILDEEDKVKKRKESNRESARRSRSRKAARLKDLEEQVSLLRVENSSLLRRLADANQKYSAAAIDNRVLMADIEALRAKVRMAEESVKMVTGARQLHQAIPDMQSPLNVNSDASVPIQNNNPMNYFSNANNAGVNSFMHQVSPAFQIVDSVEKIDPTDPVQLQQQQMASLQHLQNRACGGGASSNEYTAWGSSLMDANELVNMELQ", "experiment": "protein-binding microarray (RPBM); PBS, 2% BSA, 51.3 ng/ul salmon testes DNA, 50 uM zinc acetate, 200 nM TF, 25 C, 1 h; high values mean tight binding", "settings": "protein: recombinant; tags: N-terminal polyhistidine and DsRed monomer fusion (pET32a); chain copies: 2; label: CyDye5-dUTP incorporated in the synthesized complementary strand; 3' TTTTT single-stranded linker to array surface; dsDNA, one strand shown", "procedure,_shortened": "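Binding signal is defined as the fluorescence intensity of each feature in arbitrary units, read on an Axon 4000B scanner. Transcription factors with N-terminal polyhistidine and DsRed fusions came from E. coli BL21-CodonPlus and were purified on Ni–NTA. They were incubated at 200 nM for 1 h at 25 °C on a custom Agilent array that had been made double-stranded with Cy5-dUTP, with 50 µM zinc acetate present, and the array was washed.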", "values": [
      {"sequence": "GATTCGTTGAATACCGTCATTATTGGTGGGTTATCATCATCGGAGTCACCTAGTGCAG", "binding signal": "3490 fluorescence intensity (a.u.)"},
      {"sequence": "TTACGATCACCGAAAAGTGGTAGCGTACGTGTTGAGTGTGCGGAGTCACCTAGTGCAG", "binding signal": "4140 fluorescence intensity (a.u.)"},
      {"sequence": "ATCGATCGATCAATTGGCCAAGGCGGCAAACGGCGGCGGCCGGAGTCACCTAGTGCAG", "binding signal": "4060 fluorescence intensity (a.u.)"},
      {"sequence": "ACCCACACCTCGTCCCCGTCACCTCCTATATCATCGTCATCGGAGTCACCTAGTGCAG", "binding signal": "6470 fluorescence intensity (a.u.)"},
      {"sequence": "CTAGGTCAACACCGCCATGTCAGCGCCACGTCAGCGAAACCGGAGTCACCTAGTGCAG", "binding signal": "28700 fluorescence intensity (a.u.)"},
      {"sequence": "CGTGCATCCGCTTGTGCTGCCACTTCGACAGCCCGCCCGGCGGAGTCACCTAGTGCAG", "binding signal": "3570 fluorescence intensity (a.u.)"},
      {"sequence": "TCTTTTGGTTTACAACACTTTGTATGCTAGCATTATTTTGCGGAGTCACCTAGTGCAG", "binding signal": "3420 fluorescence intensity (a.u.)"},
      {"sequence": "AATCAAACTTTCAATTTTAGCGTGAACTAAACACACCCTTCGGAGTCACCTAGTGCAG", "binding signal": "3680 fluorescence intensity (a.u.)"},
      {"sequence": "CTGGATCGAATTGCCACGTAAGCGCCACGTCAGTGCCACACGGAGTCACCTAGTGCAG", "binding signal": "20700 fluorescence intensity (a.u.)"},
      {"sequence": "GCGGCTCGCCGTCATATGCGACGTGGCATGCACGACGCCGCGGAGTCACCTAGTGCAG", "binding signal": "14300 fluorescence intensity (a.u.)"},
      {"sequence": "TACTTTATTTTGATTTTCGTGGGAGGTGACGTGGGCGCTTCGGAGTCACCTAGTGCAG", "binding signal": "19300 fluorescence intensity (a.u.)"},
      {"sequence": "GTGGCGCGCGCGCGCACGCACGCTGGGCGACACGCCACGCCGGAGTCACCTAGTGCAG", "binding signal": "4530 fluorescence intensity (a.u.)"},
      {"sequence": "ACCAAACATTACCTAATGCAATCGAACTATCGAAGACATGCGGAGTCACCTAGTGCAG", "binding signal": "3700 fluorescence intensity (a.u.)"},
      {"sequence": "AATATAGTGTTGTTTGGTACTATATCGAGTTGGATTAGTTCGGAGTCACCTAGTGCAG", "binding signal": "3190 fluorescence intensity (a.u.)"},
      {"sequence": "CGGCTTACGGCCGCCTGTCGGGGAAGATGACTCCCTCTTCCGGAGTCACCTAGTGCAG", "binding signal": "5050 fluorescence intensity (a.u.)"},
      {"sequence": "CTTGTCTAGTCCAGGACAACTGGGATGATTGAGCACCAGTCGGAGTCACCTAGTGCAG", "binding signal": "3170 fluorescence intensity (a.u.)"},
      {"sequence": "AAGATAAATGGTTAAACCTTATATGTGAAACCAGAGAAAACGGAGTCACCTAGTGCAG", "binding signal": "21100 fluorescence intensity (a.u.)"},
      {"sequence": "AAACGGATAAGTTAGTAAGTAATTTCTTCCCTCCTAATTTCGGAGTCACCTAGTGCAG", "binding signal": "45900 fluorescence intensity (a.u.)"},
      {"sequence": "AATGTTTGTAGCACGGGAGGCATACCACATACATACATTGCGGAGTCACCTAGTGCAG", "binding signal": "3640 fluorescence intensity (a.u.)"},
      {"sequence": "GCGAAGCAACATGCTGCTGCTCAAGAGGAGGAAGATGGTGCGGAGTCACCTAGTGCAG", "binding signal": "3350 fluorescence intensity (a.u.)"},
      {"sequence": "TGTATGGGCCTTACGTCAGCACGGCCCAGTTGCTGGTTTTCGGAGTCACCTAGTGCAG", "binding signal": "17700 fluorescence intensity (a.u.)"},
      {"sequence": "AGATCCCGAATTCGTGCCACGTGATCTGCCGTCGTGTATTCGGAGTCACCTAGTGCAG", "binding signal": "6050 fluorescence intensity (a.u.)"},
      {"sequence": "ATGTTATCGTGCTAGTGTCAGCACATTCTCACTGATATTACGGAGTCACCTAGTGCAG", "binding signal": "5330 fluorescence intensity (a.u.)"},
      {"sequence": "ATTGAATATAATTGGATATAAACAGTTTAAAACTATACTCCGGAGTCACCTAGTGCAG", "binding signal": "5510 fluorescence intensity (a.u.)"},
      {"sequence": "TATGAGTATCCTATATACATATATATACATATATATATACCGGAGTCACCTAGTGCAG", "binding signal": "27300 fluorescence intensity (a.u.)"},
      {"sequence": "CTCCTGGTACGCCTCGCTCAGCTCGTCCACCGTCGCCTCCCGGAGTCACCTAGTGCAG", "binding signal": "3750 fluorescence intensity (a.u.)"},
      {"sequence": "GCTCGCCTTTTATCGCAGCCAAAGCCATGAAATTTCCCCACGGAGTCACCTAGTGCAG", "binding signal": "27500 fluorescence intensity (a.u.)"},
      {"sequence": "AGAATTTGTTCGTCACCCATATATCGGCGTCATGACCTCGCGGAGTCACCTAGTGCAG", "binding signal": "3510 fluorescence intensity (a.u.)"},
      {"sequence": "TGTAAACTTTTATGATCATTTAGGAGCTCTGGACAGTAATCGGAGTCACCTAGTGCAG", "binding signal": "18200 fluorescence intensity (a.u.)"},
      {"sequence": "CATCGGTCATGGTGGCGTTGGTCATGTTGGCATGGCCGTCCGGAGTCACCTAGTGCAG", "binding signal": "44000 fluorescence intensity (a.u.)"},
      {"sequence": "CGCCTCCGTGGACCCGGTCCACGGGGAGATTACACCTTCACGGAGTCACCTAGTGCAG", "binding signal": "57600 fluorescence intensity (a.u.)"},
      {"sequence": "CTGACGAGCAGAACATTAGCTATCCTATCCAGAATAGTTTCGGAGTCACCTAGTGCAG", "binding signal": "47400 fluorescence intensity (a.u.)"},
      {"sequence": "CGCCGCCGCCGTCGCTGCCGCCGCCGCCGCCGCCTAGGGTCGGAGTCACCTAGTGCAG", "binding signal": "29300 fluorescence intensity (a.u.)"},
      {"sequence": "TGCTGACTATGATGCCACGTCAGCGAAACCACCCATATATCGGAGTCACCTAGTGCAG", "binding signal": "23000 fluorescence intensity (a.u.)"},
      {"sequence": "TCTGGTCTTTCCGCGTGTCGACGACCACGGTGGCGGTGCACGGAGTCACCTAGTGCAG", "binding signal": "3540 fluorescence intensity (a.u.)"},
      {"sequence": "ATATGTGCTGGCCGCTGAGGTATACAGTATATGGGCCAACCGGAGTCACCTAGTGCAG", "binding signal": "3580 fluorescence intensity (a.u.)"},
      {"sequence": "CGAGAGGTACCGCGCGCTGCCGGCGGAGAAGCGGGCGAGGCGGAGTCACCTAGTGCAG", "binding signal": "41500 fluorescence intensity (a.u.)"},
      {"sequence": "CGTGCGGCGGATCGTGGTGGACGCGAGCGGCGGCGGCGACCGGAGTCACCTAGTGCAG", "binding signal": "3440 fluorescence intensity (a.u.)"},
      {"sequence": "TCCCCACCCTCCTCCGCAAGCCACGCCTCTCCCCAAAGTTCGGAGTCACCTAGTGCAG", "binding signal": "65500 fluorescence intensity (a.u.)"},
      {"sequence": "CAGGCCGGAAACCGGCCGAGCCCACCCATTAGAAAGGACGCGGAGTCACCTAGTGCAG", "binding signal": "22900 fluorescence intensity (a.u.)"},
      {"sequence": "GTAGGTGACATGTGTGGTGTCACACTGACTCAGCCATCACCGGAGTCACCTAGTGCAG", "binding signal": "10600 fluorescence intensity (a.u.)"},
      {"sequence": "CCATGGCGGGGTGTATTGTTGTTGTATTTGGGGTTCTGGTCGGAGTCACCTAGTGCAG", "binding signal": "3630 fluorescence intensity (a.u.)"},
      {"sequence": "ACGAAACCGCACAAAAGCCGGTGAATTTTCCCGTAATTTGCGGAGTCACCTAGTGCAG", "binding signal": "8780 fluorescence intensity (a.u.)"},
      {"sequence": "TTGTACCAGCTAACTCATCACCACGCAGGCCAGAGTAGTACGGAGTCACCTAGTGCAG", "binding signal": "45900 fluorescence intensity (a.u.)"},
      {"sequence": "TCGGCGGCGAACTTCCCCGCCGACGTGCCAGATCTCAAACCGGAGTCACCTAGTGCAG", "binding signal": "4610 fluorescence intensity (a.u.)"},
      {"sequence": "TTATTAAGCCTAATTAATCCATCATTAGTAAATATTTACTCGGAGTCACCTAGTGCAG", "binding signal": "3780 fluorescence intensity (a.u.)"},
      {"sequence": "GAGAGAGAGAGGAGATAATAAAATACTCGATATTGAATTGCGGAGTCACCTAGTGCAG", "binding signal": "42500 fluorescence intensity (a.u.)"},
      {"sequence": "ATCCTCAACTCAATCCCGACGAAATCCCCTTCGATTTGAGCGGAGTCACCTAGTGCAG", "binding signal": "3290 fluorescence intensity (a.u.)"},
      {"sequence": "TAATCCAGTACTACTTGCTGTGACAGTGTGATGTGCTTGTCGGAGTCACCTAGTGCAG", "binding signal": "3540 fluorescence intensity (a.u.)"},
      {"sequence": "AATTCTAGGTCCAGCACTGTGCTTACCTGTATAGAAGCCTCGGAGTCACCTAGTGCAG", "binding signal": "3200 fluorescence intensity (a.u.)"},
      {"sequence": "ACAAACGAACAAGACATGAAGCCGATGAGTCCAGCAGAGCCGGAGTCACCTAGTGCAG", "binding signal": "3170 fluorescence intensity (a.u.)"},
      {"sequence": "GCGCACACACACACACAGATATATATATATATATATATATCGGAGTCACCTAGTGCAG", "binding signal": "4200 fluorescence intensity (a.u.)"},
      {"sequence": "AGGGCTATCTGCTATCTCATCTTGTATGACAAAGATTGATCGGAGTCACCTAGTGCAG", "binding signal": "65500 fluorescence intensity (a.u.)"},
      {"sequence": "ATGCAGGCCACCTCACGCCACACGCTGTATCGCGCCCATACGGAGTCACCTAGTGCAG", "binding signal": "5790 fluorescence intensity (a.u.)"}
    ]}
  ]
}
